CYP2C19 inhib: blocks human cytochrome P450 2C19; P33261; AID 778; 21% of 96,000 active; CYP2C19 Supersomes, luciferin-H EGE luminescence, 30 min; inhibition, % at 5 µM;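 active = CYP2C19 inhibition above a set limit at 5 µM in the primary screen, cut at about 50% in these data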;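 note: plate controls were negative control wells for no effect and 2.5 mM tranylcypromine positive control for full effect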
CYP2C19 act: increases human CYP2C19 enzyme activity; P33261; recombinant CYP2C19, luciferin-H EGE luminescence; stronger effect = higher value; 0 = fully inhibited enzyme, 1 = untreated enzyme; activation factor at 5 µM; 96,000 tested, under 10 active; AID 1025;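 active = activation factor of at least 2 at 5 µM in the primary screen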;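 note: 0 = wells with 2.5 mM tranylcypromine and 1 = vehicle-only wells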
CYP2C9 inhib: blocks human cytochrome P450 2C9. CYP2C9 Supersomes, luciferin-H conversion, luminescence. inhibition, % at 5 µM. 20% of 96,000 active;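 active = blocking of liver enzyme CYP2C9 beyond about 50% at 5 µM, limit read from the data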
CYP2C9 activ: increases human cytochrome P450 2C9 activity; P11712; recombinant CYP2C9, luciferin-H conversion, luminescence; stronger effect = higher value; factor 1 = untreated enzyme, 0 = blocked; activation factor at 5 µM; 1.4% of 96,000 active; AID 1024;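 active = activation factor of 2 or more for CYP2C9 at a 5 µM dose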;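 note: 0 = sulfaphenazole-blocked wells and 1 = vehicle-only wells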
PLAP activator: activates human placental alkaline phosphatase; P05187; purified PLAP enzyme, luminescent substrate read-out; stronger effect = higher value; activation fold at 20 µM; 1.2% of 96,000 active; AID 696; in the data active = activation fold above about 2
Target sequence (P05187 whole entry, looked up): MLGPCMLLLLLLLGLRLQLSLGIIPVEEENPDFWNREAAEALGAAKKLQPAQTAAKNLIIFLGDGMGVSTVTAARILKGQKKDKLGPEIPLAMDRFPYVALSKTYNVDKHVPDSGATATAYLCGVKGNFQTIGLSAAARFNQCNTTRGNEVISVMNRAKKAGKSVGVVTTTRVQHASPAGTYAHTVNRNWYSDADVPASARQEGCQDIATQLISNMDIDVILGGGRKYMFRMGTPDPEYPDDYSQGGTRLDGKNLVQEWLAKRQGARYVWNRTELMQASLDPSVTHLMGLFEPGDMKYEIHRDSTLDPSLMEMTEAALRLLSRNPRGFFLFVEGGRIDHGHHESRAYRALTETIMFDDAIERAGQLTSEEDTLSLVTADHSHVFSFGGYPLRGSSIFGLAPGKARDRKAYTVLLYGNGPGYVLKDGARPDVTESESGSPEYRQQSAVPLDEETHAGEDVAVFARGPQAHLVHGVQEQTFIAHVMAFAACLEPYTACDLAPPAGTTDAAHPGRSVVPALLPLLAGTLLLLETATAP
* = called active by the depositor. In the library only some 31% were active in any assay of this set; here they are far more common.

SMILES	CYP2C19 inhib	CYP2C19 act	CYP2C9 inhib	CYP2C9 activ	PLAP activator
COC(=O)c1ccccc1NC(=O)CSc1nnc(C(C)NC(=O)c2ccc(Cl)cc2Cl)n1C (stereo not drawn)	-3	1	17	0.8	1.5
CCCSc1nnc(-c2cccc(S(=O)(=O)N(C)C)c2)n1-c1cc(OC)ccc1OC	77*	0.2	86*	0.1	1.5
O=c1c2[nH]c3ccccc3c2ncn1CCCn1ccnc1	30	0.7	72*	0.3	0.9
S=c1[nH]nc(Cc2ccccc2)n1Cc1ccco1	71*	0.3	39	0.6	2.1*
O=C1C2CCCN2C(c2ccccc2F)N1c1cccc(Cl)c1 (stereo not drawn)	48	0.5	43	0.6	1.4
O=C(CCl)Nc1ccccc1Sc1ccccc1	64*	0.4	13	0.9	0.9
COc1ccc(C)cc1NS(=O)(=O)c1cc(C)ccc1C	41	0.6	22	0.8	0.9
O=C(CCn1cccc1)NC1CCCc2ccccc21 (stereo not drawn)	12	0.9	2	1	0.9
CCOC(=O)c1c(N)ssc1=S	26	0.7	66*	0.3	1.4
COc1ccc(OC)c(C(=O)Cn2nnc3ccccc3c2=O)c1	-10	1.1	-5	1.1	1
COCC(C)NCc1cccc(C)c1 (stereo not drawn)	15	0.9	-10	1.1	1.1
CN(C)C(=O)CSc1nnc(CCCCCNC(=O)OC(C)(C)C)o1	20	0.8	21	0.8	1.2
CC1CCN(C(=O)C(Cc2ccccc2)NS(=O)(=O)c2ccc3c(c2)oc(=O)n3C)CC1 (stereo not drawn)	36	0.6	12	0.9	1.2
COc1ccc(CC(=O)N2CCN=C2SC)cc1	41	0.6	4	1	0.9
CCn1c(N)c(C(=O)Nc2ccccc2C(=O)OC)sc1=S	8	0.9	12	0.9	0.9
CC(=O)Nc1ccc(S(=O)(=O)N(C)CCOCc2ccccc2)cc1	55*	0.4	-100	2*	1.3
Cc1cc2c(C)cc(=O)oc2c2c1NCCC2	16	0.8	-210	3.1*	1.1
CCn1nc(NC(=O)c2ccccn2)c2cc3cc(C)ccc3nc21	14	0.9	20	0.8	1.8
Cc1c(Cc2ccccc2)c(=O)oc2cc(OC(=O)c3ccccc3)ccc12	60*	0.4	40	0.6	0.9
NCCCCCc1nnc(SCC(=O)c2ccc(Cl)cc2)o1	59*	0.4	75*	0.2	1.1
COc1ccc(S(=O)(=O)N2CCOCC2)cc1C(C)C	6	0.9	-21	1.2	1
COC(=O)c1nn(-c2cccc(C(F)(F)F)c2)c(=O)cc1Sc1ccccn1	56*	0.4	70*	0.3	1
Cc1cc(S(=O)(=O)Nc2ccccc2C(=O)O)ccc1Cl	37	0.6	74*	0.3	1.4
Cc1cc(-n2c(C)cc(C(=O)CN3C(=O)NC4(CCCCCC4)C3=O)c2C)no1	47	0.5	-2	1	0.9
COc1ccc(-c2cc(-c3ccc(OC)c(OC)c3)n[nH]2)c(O)c1	-2	1	-23	1.2	2.2*
SMILES	CYP2C19 inhib	CYP2C19 act	CYP2C9 inhib	CYP2C9 activ	PLAP activator
Cn1c(=O)n(C)c2cc(S(=O)(=O)Nc3ccccc3O)ccc21	83*	0.2	59*	0.4	1.2
O=C(CSc1nnnn1-c1ccccc1)NC(=O)Nc1ccc2c(c1)OCCO2	-13	1.1	-4	1	0.8
O=C(CNC(=O)C1CCCCC1)Nc1ccc(Cl)cc1	43	0.6	25	0.7	0.9
Cc1ncc([N+](=O)[O-])n1CC(=O)NCc1ccccc1	1	1	10	0.9	0.9
CCCCOC(=O)C1Cc2ccccc2C(=O)O1 (stereo not drawn)	85*	0.2	24	0.8	0.9
Clc1ccc(SCc2cn3ccsc3n2)cc1	53*	0.5	-20	1.2	0.8
CCCCc1ccc(NC(=O)CSC2=C(C#N)C(c3ccco3)C3=C(CCCC3=O)N2)cc1 (stereo not drawn)	76*	0.2	92*	0.1	1
CC(=O)Nc1ccc(S(=O)(=O)N(CCO)Cc2ccccc2)cc1	56*	0.4	71*	0.3	0.9
O=C(Nc1ccccc1)N(Cc1ccccc1)Cc1ccccc1	3	1	28	0.7	0.9
COC(=O)c1ccc(C(=O)OC)c(NC(=O)CSc2ccccn2)c1	48	0.5	47	0.5	0.8
COc1cccc(C2C3=C(N=C4SCC(=O)N42)c2ccccc2CC3)c1OC (stereo not drawn)	87*	0.1	60*	0.4	1
O=C1c2ccccc2C(=O)N1CCc1csc(-c2ccc(F)cc2)n1	100*	0	1	1	1
Cc1cc(NC(=O)c2c(Cl)cnn2C)no1	-4	1	-10	1.1	0.9
COCc1ccccc1Cn1cnc2c1c(=O)n(C)c(=O)n2C	30	0.7	6	0.9	1.2
Cc1cc(=O)n2nc(N3CCC(C(=O)N4CCN(Cc5ccccc5)CC4)CC3)sc2n1	5	1	1	1	1.3
CCOc1ccc(-n2cc(C(=O)N3CCCCCC3)c3cc(OC)c(OC)cc3c2=O)cc1	16	0.8	37	0.6	1.2
CCC(C)C(=O)Nc1nc(C)c(-c2csc(Nc3ccccc3OC)n2)s1 (stereo not drawn)	27	0.7	63*	0.4	0.9
CC(C)CN1C(=O)c2ccc(C(=O)Nc3ccncc3)cc2C1=O	98*	0	97*	0	0.9
CCN1C(=O)c2cccc3c(NC(=O)C4CCCCC4)ccc1c23	1	1	-18	1.2	1.3
COc1ccc2c(C)cc(SCC(=O)N3CCOCC3)nc2c1	68*	0.3	35	0.6	1.9
CCCC(C)NC(=O)c1cc(Cl)ccc1OC (stereo not drawn)	44	0.6	-252	3.5*	0.9
O=C(OCCN1CCCC1=O)c1cncc(Br)c1	0	1	-7	1.1	0.9
